Over roughly 140,000 sequences, “enrichment ratio after two sorts for PhoP signalling” has its median near 0; the highest 2% begin near 11. The list comes from a sample in which the highest values are over-represented; it also holds similar and randomly drawn sequences.
B1: PhoQ; a variant is named by its letters at X, in order, P23837 (parent)
chain: MKKLLRLFFPLSLRVRFLLATAAVVLVLSLAYGMVALIGYSVSFDKTTFRLLRGESNLFYTLAKWENNKLHVELPENIDKQSPTMTLIYDENGQLLWAQRDVPWLMKMIQPDWLKSNGFHEIEADVNDTSLLLSGDHSIQQQLQEVREDDDDAEMTHSVAVNVYPATSRMPKLTIVVVDTIPVELKSSYMVWSWFIYVLSANLLLVIPLLWVAAWWSLRPIEALAKEVRELEEHNRELLNPATTRELTSLVRNLNRLLKSERERYDKYRTTLTDLTHSLKTPLXXLQXXLRSLRSEKMSVSDAEPVMLEQISRISQQIGYYLHRASMRGGTLLSRELHPVAPLLDNLTSALNKVYQRKGVNISLDISPEISFVGEQNDFVEVMGNVLDNACKYCLEFVEISARQTDEHLYIVVEDDGPGIPLSKREVIFDRGQRVDTLRPGQGVGLAVAREITEQYEGKIVAGESMLGGARMEVIFGRQHSAPKDE

Variants of: B1
Experiment: enrichment ratio after two sorts for PhoP signalling (ratio (wild type AVST 3.29)); higher = more functional
Settings: with PhoP (E. coli)

Variant | enrichment ratio
SKFF | ≤ 0.25
ALTN | 7.81
SRAG | ≤ 0.25
IRNN | ≤ 0.25
KMTD | ≤ 0.25
DIIE | ≤ 0.25
HEPC | ≤ 0.25
YNTI | ≤ 0.25
GRQY | ≤ 0.25
NGML | ≤ 0.25
VNNL | ≤ 0.25
VNSK | ≤ 0.25
TGML | 12.2
MVPL | ≤ 0.25
HIML | ≤ 0.25
VNML | 14.6
MVML | 11.9
HGML | 21.6
RGML | ≤ 0.25
MVCL | 4.31
HFML | ≤ 0.25
YQHI | ≤ 0.25
FWLA | ≤ 0.25

Variant | enrichment ratio
TCLH | 1.39
SHYK | ≤ 0.25
DMSQ | ≤ 0.25
IDIQ | ≤ 0.25
RRTP | ≤ 0.25
MAIN | ≤ 0.25
GTWQ | ≤ 0.25
EFQI | ≤ 0.25
FGML | 22.9
PVML | ≤ 0.25
GVML | 13.4
QGML | 6.23
GYML | ≤ 0.25
GCML | 3.33
PWML | ≤ 0.25
GTML | 12.6
FGDL | ≤ 0.25
SCGR | ≤ 0.25
GTVR | ≤ 0.25
SFSS | ≤ 0.25
VDHN | ≤ 0.25
ILLE | ≤ 0.25
DHMC | ≤ 0.25

Variant | enrichment ratio
FYNT | ≤ 0.25
ANLF | 10.7
KIQT | ≤ 0.25
ISLD | ≤ 0.25
ETRK | ≤ 0.25
TGAM | 13
SHAM | 8.88
FFAM | ≤ 0.25
VRAM | ≤ 0.25
QGAM | 13
THAM | 18.6
RGAM | ≤ 0.25
SRAM | ≤ 0.25
NGAM | ≤ 0.25
NHAM | ≤ 0.25
TRAM | 15.1
QGWM | 9.7
EKVL | ≤ 0.25
YQEF | ≤ 0.25
KAPT | ≤ 0.25
IGGQ | ≤ 0.25
KDAM | ≤ 0.25
TFTM | 3.86

Variant | enrichment ratio
GGAM | 18.2
YHAM | ≤ 0.25
TFGM | 1.64
LTAM | ≤ 0.25
TDAM | 17.8
TFAM | 18.6
NIAM | ≤ 0.25
LYIW | ≤ 0.25
VRDS | ≤ 0.25
TDMI | 27.6
LTMI | 0.673
AKMI | 12.8
AKMD | ≤ 0.25
PTMI | ≤ 0.25
ADMI | 12.7
TKMI | 38.2
TKMG | 7.64
ADFA | ≤ 0.25
AYMI | 0.272
AIMI | 5.72
TDFA | ≤ 0.25

From a collection of fitness landscapes (doi:10.1126/science.1257360)
